In PubChem BioAssay AID435005 (Broad Institute, 2010):
Values joined by “and” are separate entries in the source; they are usually repeats but may differ in a detail not shown here. Equal values may be shown once. The whole screen tested about 300,000 compounds, of which about 2,400 (0.8%) were called active.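 Rule for the calls: active = Every replicate reaches about 75%, or at least half do and their mean reaches it too (limit read from the data); inconclusive = At least half of replicates reach the limit but their mean does not; inactive = Under half of replicates reach the limit.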 The entries come from a sample that favours actives as a whole. More than one record can exist for a structure, and the calls need not agree.

assay: INS-1E beta cell survival under cytokines – luminescence, primary screen (AID 435005); settings: INS-1E cytokine-induced death, ATP luminescence, 48 h; stronger effect = higher value; percent of positive-control rescue, neutral wells zero; concentration not given here;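 note: 0% = cytokine-treated negative control wells and 100% = positive control rescue; higher means more ATP so stronger rescue from cytokine killing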

Row | Compound | protection from apoptosis
1 | Cc1cc(CN(C)C(=O)c2cc(COc3ccc(C)c(C)c3)on2)n[nH]1 | -0.122% (inactive)
2 | O=C(Nc1cccc(S(=O)(=O)N2CCCC2)c1)c1cncc(Br)c1 | -6.13% (inactive)
3 | O=C(NCCOc1cccnc1)c1ccc(OC2CCN(Cc3ccccn3)CC2)cc1 | 120% (active)
4 | CCc1cccc(CC)c1NC(=S)Nc1ccc2cn[nH]c2c1 | -5.93% (inactive)
5 | Cc1cc(C)c[n+](-c2nc3ccccc3nc2[N-]S(=O)(=O)c2cccs2)c1 | -3.34% (inactive)
6 | CCOC(=O)C1=C(CCc2ccccc2)NC(=O)NC1c1ccc2ccccc2c1 (centres undefined) | 93.7% (active)
7 | Oc1c(CN2CCCC2)cc(COCc2ccccc2)c2cccnc12 | 73% (inactive)
8 | CC(C)(C)OC(=O)NNc1c2ccccc2nc2ccccc12 | 24.9% (inactive)
9 | Cc1cccc(NC(=O)c2ccc(S(=O)(=O)N(C)c3ccccc3)cc2)n1 | -7.09% (inactive)
10 | Cc1cc(C)cc(OCC(=O)Nc2ccc(N3CCOCC3)cc2N2CCOCC2)c1 | 1.95% (inactive)
11 | O=C(COC(=O)C1CCCO1)Nc1nc(-c2ccc(F)cc2)cs1 (centres undefined) | 0.639% (inactive)
12 | O=C(CC1SCCNC1=O)Nc1ccc(Cl)c(Cl)c1 (centres undefined) | 0.331% (inactive)
13 | COc1ccccc1NC(=O)CCCc1c[nH]c2ccccc12 | 6.21% (inactive)
14 | N#Cc1cccc(NC(=O)C2CCCN(C(=O)c3ccc(Cl)cc3)C2)c1 (centres undefined) | 0.765% (inactive)
15 | Oc1ccc2ccccc2c1N=Nc1nccs1 | 83.9% (active)
16 | Cc1cccc(NC(=S)Nc2ccc3cn[nH]c3c2)c1 | 124% (active)
17 | O=C(C[C@H]1C/C=C\C[C@@H](NC(=O)OCC2c3ccccc3-c3ccccc32)C(=O)O[C@@H](c2ccccc2)CNC1=O)N[C@H](CO)Cc1ccccc1 | 54.4% (inactive)
18 | C/C(N)=C(/C#N)C(=O)COC(=O)c1cc(-c2ccc(C)cc2)nc2ccccc12 | 80.7% (active)
19 | Cc1ccc(-n2nc3cc(C)c(NC(=O)c4cccnc4)cc3n2)cc1 | -1.41% (inactive)
20 | Cc1ccc(-c2nn(-c3ccccc3)cc2C(=O)Nc2cccc(S(=O)(=O)N3CCOCC3)c2)cc1 | 1.74% (inactive)
21 | CC(C)NC(=O)Nc1cccc2c1O[C@H](CN(C)S(=O)(=O)c1cccs1)[C@@H](C)CN([C@H](C)CO)C2=O | -19% (inactive)
22 | Cc1occc1C(=O)N/N=C/c1ccc(-c2cccc([N+](=O)[O-])c2)o1 | 4.96% (inactive)
23 | N/C(=N\OC(=O)Nc1ccc(Cl)c(Cl)c1)c1ncc(C(F)(F)F)cc1Cl | -13.2% (inactive)

Row | Compound | protection from apoptosis
24 | CC(=O)N1CCCc2cc(S(=O)(=O)N3CCCC(C(=O)NCc4ccc(Cl)cc4)C3)ccc21 (centres undefined) | 4.03% (inactive)
25 | C=CCC[C@H](Cc1ccc(F)cc1)C(=O)OC[C@H](C)NC(=O)[C@H](CC=C)CC(=O)N(CCO)Cc1ccccc1 | 2.93% (inactive)
26 | COc1cc(NC(=O)c2[nH]cnc2C(N)=O)cc(C(=O)Nc2cccc(C(F)(F)F)c2)c1 | 114% (active)
27 | CCN(CC)c1ccc(/C=N/NC(=O)CNC(=O)c2cccnc2)cc1 | 4.98% (inactive)
28 | CCOc1ccc(S(=O)(=O)N2CCCCC2)cc1NC(=O)CN1CCCC1c1cccs1 (centres undefined) | 108% (active)
29 | CCOc1cc(N2CCOCC2)c(OCC)cc1NC(=O)COc1cccc2cccnc12 | 102% (active)
30 | O=C(O)c1ccc(N/N=C/c2cn(-c3ccccc3)nc2-c2cccs2)cc1 | -0.771% (inactive)
31 | CC(NC(=O)COC(=O)c1ccc2ccccc2n1)c1ccccc1 (centres undefined) | -4.86% (inactive)
32 | COCCN(Cc1ccccc1)C(=O)Cc1ccc(S(=O)(=O)N2CCOCC2)s1 | -6.29% (inactive)
33 | C/C(=N\NC(=O)c1ccoc1C)c1ccccc1O | 79.7% (active)
34 | CC1CCCC(C)N1C(=O)COC(=O)COc1ccccc1C#N (centres undefined) | -0.693% (inactive)
35 | CCn1nc(C(=O)Nc2ccc(N3CCOCC3)cc2)c2ccccc2c1=O | -0.317% (inactive)
36 | Cc1ccc(S(=O)(=O)N2CCN(C(=O)Cn3c(=O)cnc4ccccc43)CC2)c(C)c1 | 3.1% (inactive)
37 | Cc1cc(NC(=O)CN2C(=O)NC(CC(C)C)C2=O)no1 (centres undefined) | -6.09% (inactive)
38 | CC(=O)NCC(=O)NC1CCCc2c1cnn2-c1ccccc1F (centres undefined) | -7.28% (inactive)
39 | COc1cc(NC(=O)COC(=O)c2cc(S(=O)(=O)N3CCOCC3)ccc2F)cc(OC)c1 | -2.85% (inactive)
40 | CC(C)(C)Nc1nc(-c2ccccn2)nc2ccccc12 | 118% (active)
41 | Clc1ccc(N/N=C/c2cccs2)nn1 | -1.26% (inactive)
42 | Cc1cc(NS(=O)(=O)c2ccc(NC(=O)c3cccnc3)cc2)nc(C)n1 | -3.28% (inactive)
43 | O=C(COC(=O)c1cccnc1Cl)NC12CC3CC(CC(C3)C1)C2 | -1.6% (inactive)
44 | O=S(=O)(NCC1CN(S(=O)(=O)c2ccc3c(c2)OCCO3)C1)c1c(F)cccc1F | -0.452% (inactive)
45 | O=C(c1ccccc1)N1CCN(c2ccc([N+](=O)[O-])c(NCc3ccco3)c2)CC1 | 13.2% (inactive)
46 | COc1ccc(NC(=O)CN(C)C(=O)c2cc(C3CC3)nn2-c2ccccc2)cc1 | -6.53% (inactive)

Row | Compound | protection from apoptosis
47 | COc1ccc(C)cc1S(=O)(=O)N1CCN(S(=O)(=O)c2cc(C(=O)O)ccc2C)CC1 | -3.1% (inactive)
48 | Cc1ccc(NC(=O)C2CCC(C(C)(C)C)CC2)cc1S(=O)(=O)N1CCOCC1 (centres undefined) | 6.89% (inactive)
49 | CC(=O)Nc1ccc(NC(=O)COc2ncnc3ccccc23)cc1 | 1.06% (inactive)
50 | COc1ccc(CNC(=O)COC(=O)C(CCSC)N2C(=O)c3ccccc3C2=O)cc1 (centres undefined) | -1.57% (inactive)
51 | COc1cccc(CC(=O)Nc2nc(-c3ccc(OC)c(OC)c3)cs2)c1 | -4.99% (inactive)
52 | COC(=O)c1ccc(NC(=O)c2ccccc2NS(=O)(=O)c2ccccc2)cc1 | 32.1% (inactive)
53 | O=C(CN1CCc2ccccc2C1)Nc1cccc(S(=O)(=O)N2CCOCC2)c1 | 0.0837% (inactive)
54 | Cc1ccc(C(=O)Nc2ccc3c(c2)OCCO3)cc1S(=O)(=O)N1CCOCC1 | 10.2% (inactive)
55 | NS(=O)(=O)c1ccc(CNC(=S)NC(=O)c2ccco2)cc1 | 2.51% (inactive)
56 | Cc1ccc(NC(=O)/C(=C/c2ccc([N+](=O)[O-])cc2)NC(=O)c2ccccc2)cc1 | -0.596% (inactive)
57 | O=C(Cc1ccc(Cl)c(Cl)c1)Nc1ccc(SC(F)F)cc1 | -2.99% (inactive)
58 | COc1cc(C(=O)NCC(c2ccco2)N2CCCC2)ccc1OCc1ccccc1 (centres undefined) | 0.158% (inactive)
59 | C/C(=N\NC(=O)Cc1ccc(Cl)cc1)c1ccccn1 | 87.6% (active)
60 | CCn1nc(C(=O)NNS(=O)(=O)c2cc(/C=C/C(=O)O)cc(OC)c2OC)c2ccccc2c1=O | 0.598% (inactive)
61 | CC(=O)Nc1ccc(Nc2c3ccccc3nc3ccccc23)cc1 | 88.6% (active)
62 | Cc1ccc(NC(=O)C2CC2)cc1S(=O)(=O)N1CCOCC1 | -4.34% (inactive)
63 | O=C(COC(=O)c1n[nH]c2ccccc12)Nc1ccccc1Br | 2.52% (inactive)
64 | COc1ccc(C(=O)NCC2CCCCC2)cc1S(=O)(=O)N1CCCC1 | -0.303% (inactive)
65 | Cc1ccc(C(=O)O)cc1NC(=O)c1ccc(Cn2nc(C)c(Cl)c2C)o1 | 1.11% (inactive)
66 | CCS(=O)(=O)c1ccc2oc(SCC(=O)N3c4ccccc4CC3C)nc2c1 (centres undefined) | -3.73% (inactive)
67 | C/C(=N\NS(=O)(=O)c1ccccc1)c1c(O)cc(C)oc1=O | -4% (inactive)
68 | COc1cccc(NC(=O)CSc2nnc(C3CCCCC3)n2N)c1 | -3.75% (inactive)
69 | Cc1ccc(C(=O)C[n+]2cc(-c3ccccc3)n3c2CCCCC3)cc1 | 80.4% (active) and 69.5% (inactive)

Row | Compound | protection from apoptosis
70 | Cc1ccc(Nc2c3c(nc4ccccc24)CCC3)cc1 | 82.4% (active)
71 | O=C(Nc1cccc(S(=O)(=O)N2CCCCC2)c1)c1cncc(Br)c1 | -1.23% (inactive)
72 | CCNc1nc(-c2cc3ccccc3o2)cs1 | -12.4% (inactive)
73 | CCN(CC)c1ccc(/C=N/NC(=O)c2cnccn2)c(O)c1 | 101% (active)
74 | CN(CC(=O)Nc1ccc(C(N)=O)cc1)S(=O)(=O)c1ccc2c(c1)OCCO2 | -4.98% (inactive)
75 | C/C(=N\NC(=O)Cc1ccc(Br)cc1)c1cccnc1 | -3.84% (inactive)
76 | COc1ccc(N2CCN(C(C)=C3C(=O)c4ccccc4C3=O)CC2)cc1 | -2.02% (inactive)
77 | CCN(CC)CCCN=Cc1c(O)n(-c2ccc(C)cc2)c(=O)c2ccccc12 | -3.92% (inactive)
78 | Cn1nccc1C(=O)NC1CCCc2c1cnn2-c1ccccc1F (centres undefined) | 111% (active)
79 | Cc1ccc(OCCCn2c(=O)oc3ccccc32)cc1 | 1.16% (inactive)
80 | O=C(/C=C/c1ccc([N+](=O)[O-])o1)NNC(=O)c1ccc(F)cc1 | 93.8% (active)
81 | COc1ccc(C(=O)COC(=O)C(O)c2ccccc2)c(OC)c1 (centres undefined) | -0.354% (inactive)
82 | COc1cccc(NC(=O)NCc2ccc(F)cc2)c1 | -3.25% (inactive)
83 | Cc1ccc(C)c(NS(=O)(=O)c2ccc(OCC(=O)NCc3cccnc3)cc2)c1 | 99.2% (active)
84 | Oc1ccc(/C=N/Nc2nc(-c3ccccc3F)nc3ccccc23)c(O)c1 | 91.3% (active)
85 | Cc1c(Cl)c([N+](=O)[O-])nn1CCCC(=O)Nc1cc(Cl)ccc1Cl | 5.23% (inactive)
86 | CCC(CO)Oc1cc(NC(=O)c2cccc3ccccc23)c2ncn(C(C)C)c2c1 (centres undefined) | 4.17% (inactive)
87 | CC(C)(C)c1cc(C(=O)N/N=C/c2ccc([N+](=O)[O-])s2)n[nH]1 | 111% (active)
88 | Cc1ccc(S(=O)(=O)N2CCN(C)CC2)cc1 | 4.63% (inactive)
89 | Cc1cc(Nc2ccccc2)n(C(=O)c2ccc(N)cc2)n1 | -16.4% (inactive)
